Test results: PubChem BioAssay (Tox21)
Values joined by “and” are separate entries in the source; they are usually repeats but may differ in a detail not shown here. Equal values may be shown once. Results filed as inconclusive are left out. A structure can be active in one record and inactive in another. Active and inactive are the calls of the source. Unless noted, calls follow the shape of the dose curve; as a rule, active = well fitted curve in the direction sought with a large enough effect in the repeat runs; inconclusive = weak or mixed curves; inactive = no such curve, though single readings can be large; an effect the other way counts as inactive or inconclusive.

Tests used:
[1] = qHTS assay to identify small molecule antagonists of the estrogen related receptor (ERR) signaling pathway from Tox21 library (AID 1224848); also: nearly all actives have a fitted effect of over 50% in size; also: potency is read from the fitted curve at half-maximal effect
Method in brief: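 Screening used an ERR reporter line supplied by NTP, exposed for 18 h at 37 C to library compounds delivered in DMSO. Signal was luciferase luminescence developed with ONE-Glo at room temperature for 30 min.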

[2] = qHTS assay to identify small molecule agonists of the estrogen related receptor (ERR) signaling pathway from Tox21 library (AID 1224849; calls by dose curve; also: nearly all actives have a fitted effect of over 15% in size); details: ERR reporter cell line, ONE-Glo luciferase, 18 h
Method in brief: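 ERR cells, 6 h pre-incubation 37 C/5% CO2; cpd in DMSO pinned; 18 h 37 C; ONE-Glo added, 30 min RT; luminescence read. Agonist mode, qHTS.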

[3] = qHTS RealTime-Glo MT Cell Viability Assay in HepG2 cells - 24 hour (AID 1224867); also: nearly all actives have a fitted effect of over 50% in size
Method in brief: (§1)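 Real-time, nonlytic viability: 600 HepG2 cells/well mixed with NanoLuc enzyme plus prosubstrate; 5 h settle, compound (DMSO) added by pintool; luminescence monitored over 40 h at 37 C.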

[4] = qHTS RealTime-Glo MT Cell Viability Assay in HEK293 cells - 32 hour (AID 1224868); also: nearly all actives have a fitted effect of over 50% in size; also: potency is read from the fitted curve at half-maximal effect
Method in brief: (§2)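 Cells + reagent dispensed (600 cells/well, HEK293) → 5 h at 37 C/5% CO2 → 23 nL compound in DMSO pinned → 40 h at 37 C → luminescence read at 0, 8, 16, 24, 32, 40 h.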

[5] = qHTS RealTime-Glo MT Cell Viability Assay in HepG2 cells - 40 hour (AID 1224870); also: nearly all actives have a fitted effect of over 50% in size
Method in brief: (§3)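 HepG2 cells mixed with RealTime-Glo MT reagents (NanoLuc plus cell-permeant prosubstrate) were seeded at 600 cells/well, incubated 5 h at 37 C/5% CO2, then pinned with compounds in DMSO; nonlytic luminescence tracked viability during 40 h treatment.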

[6] = A CellTox Green Cytotoxicity Assay to monitor cytotoxicity in HEK293 cells - 40 hour (AID 1224871); also: nearly all actives have a fitted effect of over 45% in size
Method in brief: (§4)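 Nonlytic real-time cytotoxicity: HEK293 + CellTox Green reagent plated, 5 h preincubation, pintool compound addition (23 nL in DMSO), 37 C for 40 h, fluorescence measured at successive time points.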

[7] = qHTS RealTime-Glo MT Cell Viability Assay in HEK293 cells - 16 hour (AID 1224872)
Method in brief: as §2

[8] = qHTS RealTime-Glo MT Cell Viability Assay in HepG2 cells - 8 hour (AID 1224873); also: nearly all actives have a fitted effect of over 55% in size
Method in brief: as §3

[9] = qHTS RealTime-Glo MT Cell Viability Assay in HEK293 cells - 40 hour (AID 1224874); details: RealTime-Glo luminescence; max response: stronger effect = lower value; also: nearly all actives have a fitted effect of over 50% in size; also: potency is read from the fitted curve at half-maximal effect
Method in brief: (§5)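 Cells were seeded together with NanoLuc luciferase and a prosubstrate that viable cells reduce to a luciferase substrate. After a 5 h incubation at 37 C/5% CO2, compounds were added and luminescence was measured repeatedly during 40 h of treatment.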

[10] = A CellTox Green Cytotoxicity Assay to monitor cytotoxicity in HEK293 cells - 24 hour (AID 1224875); also: nearly all actives have a fitted effect of over 45% in size
Method in brief: as §4

[11] = A CellTox Green Cytotoxicity Assay to monitor cytotoxicity in HepG2 cells - 16 hour (AID 1224876); also: nearly all actives have a fitted effect of over 45% in size
Method in brief: (§6)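 Read-out is fluorescence of a cyanine dye excluded from live cells that stains DNA of dead HepG2 cells, with signal proportional to cytotoxicity. Plates were read at 0, 8, 16, 24, 32 and 40 h after compound addition.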

[12] = qHTS RealTime-Glo MT Cell Viability Assay in HepG2 cells - 32 hour (AID 1224877); also: nearly all actives have a fitted effect of over 55% in size
Method in brief: as §1

[13] = A CellTox Green Cytotoxicity Assay to monitor cytotoxicity in HepG2 cells - 24 hour (AID 1224878); also: nearly all actives have a fitted effect of over 45% in size; also: potency is read from the fitted curve at half-maximal effect
Method in brief: as §6

[14] = A CellTox Green Cytotoxicity Assay to monitor cytotoxicity in HepG2 cells - 40 hour (AID 1224879); also: nearly all actives have a fitted effect of over 40% in size; also: potency is read from the fitted curve at half-maximal effect
Method in brief: as §6

[15] = qHTS RealTime-Glo MT Cell Viability Assay in HEK293 cells - 0 hour (AID 1224880)
Method in brief: as §5

[16] = A CellTox Green Cytotoxicity Assay to monitor cytotoxicity in HEK293 cells - 32 hour (AID 1224881); also: nearly all actives have a fitted effect of over 40% in size
Method in brief: as §4

[17] = A CellTox Green Cytotoxicity Assay to monitor cytotoxicity in HepG2 cells - 0 hour (AID 1224882); also: nearly all actives have a fitted effect of over 35% in size
Method in brief: as §6

[18] = A CellTox Green Cytotoxicity Assay to monitor cytotoxicity in HepG2 cells - 32 hour (AID 1224883); also: nearly all actives have a fitted effect of over 50% in size; also: potency is read from the fitted curve at half-maximal effect
Method in brief: as §6

[19] = A CellTox Green Cytotoxicity Assay to monitor cytotoxicity in HEK293 cells - 8 hour (AID 1224884); also: nearly all actives have a fitted effect of over 35% in size
Method in brief: as §4

[20] = A CellTox Green Cytotoxicity Assay to monitor cytotoxicity in HEK293 cells - 0 hour (AID 1224869); also: nearly all actives have a fitted effect of over 50% in size
Method in brief: as §4
% is scaled to controls: 0 for no effect and ±100 for the full control effect.

O=c1[nH]nnc2ccccc12
inactive: Potency [1] | activity change, positive = activation ([2]; at 92.4 µM (top of the series)) 5.04% and -0.708% | outcome [3] | Potency [4] | outcome [5] | Potency [6] | Potency [7] | outcome [8] | max response [9] 2.18% and -25.5% | Potency [10] | Potency [11] | outcome [12] | Potency [13] | Potency [14] | Potency [15] | Potency [16] | outcome [17] | Potency [18] | outcome [19]

Nc1ccccc1[N+](=O)[O-]
inactive: Potency [1] | activity change, positive = activation ([2]; at 92.4 µM (top of the series)) 9.45% and 1.58% | outcome [3] | outcome [5] | Potency [6] | Potency [7] | outcome [8] | max response [9] 3.94% and 2.64% | Potency [10] | Potency [11] | outcome [12] | Potency [13] | Potency [14] | Potency [15] | outcome [17] | Potency [18] | outcome [19]

CCCCC(CC)COC(=O)C(C#N)=C(c1ccccc1)c1ccccc1 (stereo not drawn)
inactive: activity change, positive = activation ([2]; at 42.5 µM (top of the series)) -38.1% | activity change, positive = activation ([2]; at 92.4 µM (top of the series)) -32.9% | outcome [3] | Potency [4] | outcome [20] | outcome [5] | Potency [6] | Potency [7] | outcome [8] | max response [9] -27.4% | Potency [10] | Potency [11] | outcome [12] | Potency [13] | Potency [14] | Potency [15] | Potency [16] | outcome [17] | Potency [18] | outcome [19]
active: Potency [1] 23.7 µM

O=C(O)CCCC[C@@H]1SC[C@@H]2NC(=O)N[C@@H]21
inactive: Potency [1] | activity change, positive = activation ([2]; at 42.5 µM (top of the series)) 7.51% | activity change, positive = activation ([2]; at 92.4 µM (top of the series)) 9.85% | Potency [4] | outcome [20] | outcome [5] | Potency [6] | Potency [7] | outcome [8] | max response [9] 6.98% and 0.709% | Potency [10] | Potency [11] | outcome [12] | Potency [13] | Potency [14] | Potency [15] | Potency [16] | outcome [17] | Potency [18] | outcome [19]

CCc1cccc(C)c1N
inactive: Potency [1] | activity change, positive = activation ([2]; at 92.4 µM (top of the series)) -1.49% | outcome [3] | outcome [5] | Potency [6] | Potency [7] | outcome [8] | max response [9] 1.23% and 1.97% | Potency [10] | Potency [11] | outcome [12] | Potency [13] | Potency [15] | Potency [16] | outcome [17] | Potency [18] | outcome [19]

CC(C)CC(=O)CC(C)C
inactive: Potency [1] | activity change, positive = activation ([2]; at 92.4 µM (top of the series)) 0.354% and 0.455% | outcome [3] | outcome [5] | Potency [6] | Potency [7] | outcome [8] | max response [9] 3.78% and -11.6% | Potency [10] | Potency [11] | outcome [12] | Potency [13] | Potency [15] | Potency [16] | outcome [17] | Potency [18] | outcome [19]

CC[C@H](C)C(=O)O[C@H]1C[C@@H](C)C=C2C=C[C@H](C)[C@H](CC[C@@H]3C[C@@H](O)CC(=O)O3)[C@H]21
inactive: Potency [1] | Potency [4] | outcome [20] | outcome [5] | Potency [6] | Potency [7] | outcome [8] | max response [9] -8.74% and -19.2% | Potency [10] | outcome [12] | Potency [15] | Potency [16] | outcome [17] | outcome [19]
active: activity change, positive = activation ([2]; at 42.5 µM (top of the series)) 14.3% | activity change, positive = activation ([2]; at 92.4 µM (top of the series)) -46.9% and 27.5% | Potency [13] 24.9 µM and 10.7 µM | Potency [14] 7.01 µM and 21.8 µM and 9.52 µM | Potency [18] 11.1 µM and 17.3 µM and 9.52 µM

O=P(OC(CCl)CCl)(OC(CCl)CCl)OC(CCl)CCl
inactive: activity change, positive = activation ([2]; at 92.4 µM (top of the series)) -54.2% and -40.7% | outcome [3] | outcome [20] | outcome [5] | Potency [6] | outcome [8] | Potency [10] | outcome [12] | Potency [13] | Potency [14] | Potency [15] | outcome [17] | Potency [18] | outcome [19]
active: Potency [1] 48.3 µM and 54.5 µM | Potency [4] 24.4 µM and 49 µM | Potency [9] 21.8 µM and 49 µM

CCCCC(CC)COC(=O)CS (stereo not drawn)
inactive and 17.4 µM (active): Potency [4]
inactive: Potency [1] | activity change, positive = activation ([2]; at 92.4 µM (top of the series)) -0.266% and -15.8% | outcome [3] | outcome [5] | Potency [6] | Potency [7] | outcome [8] | max response [9] 6.5% | Potency [10] | outcome [12] | Potency [13] | Potency [14] | Potency [15] | outcome [17] | Potency [18] | outcome [19]
active: Potency [9] 19.5 µM

Nc1cc([N+](=O)[O-])ccc1O
inactive: Potency [1] | activity change, positive = activation ([2]; at 92.4 µM (top of the series)) -4.29% and 0.807% | Potency [4] | outcome [5] | Potency [6] | Potency [7] | outcome [8] | max response [9] -21.5% and -15.3% | Potency [10] | outcome [12] | Potency [13] | Potency [15] | outcome [17] | Potency [18] | outcome [19]

ON=C1CCCCC1
inactive: Potency [1] | activity change, positive = activation ([2]; at 92.4 µM (top of the series)) -1.41% and -1.15% | outcome [5] | Potency [6] | Potency [7] | outcome [8] | max response [9] -0.0267% and 0.158% | Potency [10] | Potency [11] | outcome [12] | Potency [13] | Potency [15] | outcome [17] | Potency [18] | outcome [19]

CCC(O)OC(O)CC (stereo not drawn)
inactive: Potency [1] | activity change, positive = activation ([2]; at 92.4 µM (top of the series)) 4% and 3.85% | outcome [3] | outcome [5] | Potency [6] | Potency [7] | outcome [8] | max response [9] 5.86% and 8.63% | Potency [10] | Potency [11] | outcome [12] | Potency [13] | Potency [14] | Potency [15] | Potency [16] | outcome [17] | Potency [18] | outcome [19]
